# From PubChem BioAssay (Tox21)
# Values joined by “and” are separate entries in the source; they are usually repeats but may differ in a detail not shown here. Equal entries are not always repeated. Results filed as inconclusive are left out. Where a call stands in place of a potency, no number is given. A structure can be active in one record and inactive in another. Active and inactive are the calls of the source. Unless noted, the call rests on the fitted dose curve; in most records, active means well fitted curve in the direction sought with a large enough effect in the repeat runs; inconclusive means weak or mixed curves; inactive means no such curve, though single readings can be large; an effect the other way counts as inactive or inconclusive.
# What was measured:
# [1] = qHTS assay for small molecules that induce genotoxicity in human embryonic kidney cells expressing luciferase-tagged ATAD5 (AID 651632); conditions: HEK293T ATAD5-luciferase induction, 16 h; series mostly up to 83.3 µM; further: nearly all actives have a fitted effect of over 15% in size
# Procedure, shortened: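 Luminescent reporter readout, HEK293T ATAD5-luc line: 16 hr drug exposure (37C, 5% CO2) followed by Amplite, 30 min RT.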
# [2] = qHTS assay for small molecule disruptors of the mitochondrial membrane potential - cell viability (AID 720634; calls by dose curve; further: nearly all actives have a fitted effect of over 20% in size; further: potency means the concentration at half of the fitted maximal effect); conditions: HepG2 viability, ATP luminescence (CellTiter-Glo), 1 h; series mostly up to 83.2 µM
# Procedure, shortened: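 HepG2, 1 hr compound, 37 C. ATP luminescence via CellTiter-Glo, 30 min RT, same well as m-MPI.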
# [3] = qHTS assay for small molecule disruptors of the mitochondrial membrane potential (AID 720635); conditions: HepG2 mitochondrial membrane potential, Mito-MPS dye ratio; series mostly up to 83.2 µM; further: potency means the concentration at half of the fitted maximal effect
# Procedure, shortened: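 Mitochondrial membrane potential tracked with Mito-MPS dye, red aggregates (ex 540/em 590 nm) against green monomers (ex 490/em 535 nm). Compound treatment 1 hr at 37C, dye 30 min in HepG2.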
# [4] = qHTS assay to test for compound auto fluorescence at 590 nm (red) in HepG2 cells (AID 720674); conditions: HepG2 autofluorescence, red 540/590 nm, 1 h; series mostly up to 91.3 µM
# Procedure, shortened: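 Red autofluorescence (Ex/Em 540/590 nm, Rose Bengal sodium equivalents) was measured in HepG2 cells, 2,000 per well in MEM plus 10% FBS, plated overnight at 37 C. Readings were taken 1 hr after adding 23 nL compound or DMSO, at 37 C and 5% CO2.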
# [5] = qHTS assay to test for compound auto fluorescence at 535 nm (green) in HepG2 cells (AID 720675); conditions: green autofluorescence 485/535 nm, 1 h; series mostly up to 91.3 µM; further: potency means the concentration at half of the fitted maximal effect
# [6] = qHTS assay to test for compound auto fluorescence at 460 nm (blue) in HEK293 cells (AID 720678); conditions: blue autofluorescence 405/460 nm; series mostly up to 91.3 µM
# Procedure, shortened: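 Auto fluorescence in the blue band was quantified as triamterene equivalency. HEK293 cells were seeded at 2,000/well, dosed after a 4-5 hr attachment, and kept overnight at 37C before the 405/460 nm reading.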
# [7] = qHTS assay to test for compound auto fluorescence at 590 nm (red) in HEK293 cells (AID 720679); conditions: red autofluorescence 540/590 nm; series mostly up to 91.3 µM
# Procedure, shortened: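 Autofluorescence equivalency to Rose Bengal sodium, 540/590nm, in HEK293 cells exposed overnight to 23 nL compound per well.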
# [8] = qHTS assay for small molecule agonists of the p53 signaling pathway - cell viability (AID 651633; calls by dose curve; further: nearly all actives have a fitted effect of over 30% in size; further: potency means the concentration at half of the fitted maximal effect); conditions: p53RE-bla HCT-116 viability, ATP luminescence, 16 h; series mostly up to 83.3 µM
# Procedure, shortened: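 Viability counter-read: CellTiter-Glo luminescence (30 min, room temperature) in the same p53RE-bla plates. These plates had been exposed to compounds for 16 h at 37 C.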
# [9] = qHTS assay for small molecules that induce genotoxicity in human embryonic kidney cells expressing luciferase-tagged ATAD5 - cell viability (AID 651634; calls by dose curve; further: nearly all actives have a fitted effect of over 25% in size; further: potency means the concentration at half of the fitted maximal effect); conditions: HEK293T ATAD5-luc cells viability, CellTiter-Fluor, 15.5 h; series mostly up to 83.3 µM
# Procedure, shortened: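 Viability read: CellTiter-Fluor fluorescence, 30 min at 37C. Cells: HEK293T, luciferase-tagged ATAD5. Exposure: 15.5 hr, 37C, 5% CO2, compound or DMSO vehicle.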
SMILES,Potency [1],Potency [2],Potency [3],outcome [4],Potency [5],Potency [6],outcome [7],Potency [8],Potency [9]
Nc1nc(=S)c2[nH]cnc2[nH]1,inactive,inactive,inactive,inactive,inactive,inactive,inactive,–,–
CN(C)c1ccc(C(=C2C=CC(=[N+](C)C)C=C2)c2ccccc2)cc1,inactive,inactive and 17.2 µM (active),29.8 µM (active) and 77 nM (active),inactive,inactive,inactive,inactive,23.7 µM (active) and 273 nM (active),–
O=C1OC2(c3ccc(O)cc3Oc3cc(O)ccc32)c2ccccc21,inactive,inactive,84.1 nM (active) and 61.1 nM (active),inactive,3.16 µM (active) and 2.51 µM (active) and 3.98 µM (active),–,inactive,–,–
Clc1ccc2c(c1)C(N1CCNCC1)=Nc1ccccc1O2,inactive,inactive,–,inactive,inactive,inactive,inactive,inactive,inactive
CC(C)CCOCc1ccccc1,inactive,inactive,–,inactive,inactive,inactive,inactive,inactive,inactive
Cc1cc(OCCOCC[N+](C)(C)Cc2ccccc2)ccc1C(C)(C)CC(C)(C)C,inactive,12.1 µM (active),16.8 µM (active) and 3.05 µM (active),inactive,inactive,inactive,inactive,–,9.63 µM (active)
O=C(Nc1ccccc1SSc1ccccc1NC(=O)c1ccccc1)c1ccccc1,inactive,–,7.74 µM (active) and 15.4 µM (active),inactive,inactive,inactive,–,inactive,–
Nc1ccc(O)cc1,–,31.8 µM (active),841 nM (active) and 3.06 µM (active) and 897 nM (active),inactive,inactive,–,inactive,26.6 µM (active) and 30.6 µM (active) and 31.8 µM (active),–
CC(C)CCCCCCc1ccc(O)cc1,inactive,6.22 µM (active) and 61.1 µM (active),5.31 µM (active) and 1.56 µM (active) and 5.45 µM (active),inactive,inactive,inactive,inactive,62.2 µM (active),–
O=C(O[C@@H]1Cc2c(O)cc(O)cc2O[C@@H]1c1cc(O)c(O)c(O)c1)c1cc(O)c(O)c(O)c1,inactive,inactive,27.4 µM (active),inactive,inactive,–,inactive,inactive,–
O=C(Oc1ccccc1)c1ccccc1O,inactive,inactive,inactive and 54.5 µM (active),inactive,inactive,–,inactive,–,inactive
NC12CC3CC(CC(C3)C1)C2,inactive,inactive,–,inactive,inactive,inactive,inactive,inactive,inactive
CC(COc1ccccc1)N(CCCl)Cc1ccccc1 (stereo unspecified),–,inactive,inactive and 43.7 µM (active) and 43.3 µM (active),inactive,inactive,inactive,inactive,–,inactive
O=C(O)c1cccc(C(=O)O)c1,–,inactive,inactive,inactive,inactive,–,inactive,inactive,–
CCCCN(CCO)CCCC,inactive,inactive,–,inactive,inactive,inactive,–,inactive,inactive
c1ccc2c(c1)CCCC2C1=NCCN1 (stereo unspecified),inactive,inactive,–,inactive,inactive,–,–,inactive,inactive
CCN(CC)CCOc1ccc(/C(=C(\Cl)c2ccccc2)c2ccccc2)cc1,–,inactive,–,inactive,inactive,inactive,inactive,29.8 µM (active) and 49.6 µM (active),inactive
c1ccc2c(c1)-c1cccc3c1c-2cc1ccccc13,inactive,17.2 µM (active),13.4 µM (active) and 13.7 µM (active),inactive,inactive,inactive,inactive,–,inactive
NNCCc1ccccc1,inactive,inactive,inactive,inactive,inactive,inactive,inactive,–,inactive
CCc1cc(C(C)(C)C)c(O)c(C(C)(C)C)c1,inactive,inactive,15.5 µM (active) and 30.6 µM (active),inactive,inactive,inactive,inactive,15.5 µM (active) and inactive,–
COC(=O)/C=C/c1ccccc1,inactive,inactive,–,inactive,inactive,–,inactive,inactive,inactive
